Where “and” joins values, the source holds several entries; their conditions need not be identical. Identical values can stand only once. About 480 (0.16%) of roughly 300,000 compounds were called active.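 Rule for the calls: active = inhibition over 29.93%, a cutoff 3 SD above the screen mean, later confirmed by dose response; inconclusive = inhibition over 29.93% but no dose response follow-up; inactive = inhibition at most 29.93% or unconfirmed.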 These entries were drawn from the full list. Results with a measured potency or affinity are listed apart.
assay: PhoP-dependent GFP reporter repression – Salmonella Typhimurium, primary screen (AID 1863);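 note: 0% = low Mg2+ inducing control and 100% = high Mg2+ repressing control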; details: S. Typhimurium PhoP-regulated promoter GFP reporter, 4 h; at 50 µM; hits give high values

| SMILES | inhibition |
| --- | --- |
| COc1ccc(-c2cc(C(F)(F)F)n3nc(C(=O)N4CCN5CCCC5C4)cc3n2)cc1OC (centres undefined) | 8.34% (inactive) |
| CN1C(=O)[C@@H]2[C@H](C1=O)[C@@H]1C(=O)Nc3ccccc3C(=O)N1[C@@H]2c1ccc(F)cc1 | 6.12% (inactive) |
| CC1Cc2ccccc2N1C(=O)CSc1nnnn1-c1ccc2c(c1)OCCO2 (centres undefined) | 4.49% (inactive) |
| C#CCOCCOCCOCCNc1nc(N2CCN(C(=O)CCCCCCCCCCNC(=O)[C@H](CCCCN)n3cc(CCCC(=O)O)nn3)CC2)nc(N2CCN(C(=O)CCCCCCCCCCNC(=O)[C@H](CCCN=C(N)N)n3cc(C[C@@H](C)CC)nn3)CC2)n1 | -5.84% (inactive) |
| C#CCOCCOCCOCCNc1nc(N2CCN(C(=O)CCCCCCCCCCNC(=O)[C@H](CCCCN)n3cc(C)nn3)CC2)nc(N2CCN(C(=O)CCCCCCCCCCNC(=O)[C@H](CCCN=C(N)N)n3cc(C[C@@H](C)CC)nn3)CC2)n1 | 23.8% (inactive) |
| C#CCOCCOCCOCCNc1nc(N2CCN(C(=O)CCCCCCCCCCNC(=O)[C@H](CCCCN)n3cc(C[C@@H](C)CC)nn3)CC2)nc(N2CCN(C(=O)CCCCCCCCCCNC(=O)[C@H](CCCCN)n3cc(C[C@@H](C)CC)nn3)CC2)n1 | 20.6% (inactive) |
| C#CCOCCOCCOCCNc1nc(N2CCN(C(=O)CCCCCCCCCCNC(=O)[C@H](CCCCN)n3cc(CCO)nn3)CC2)nc(N2CCN(C(=O)CCCCCCCCCCNC(=O)[C@H](CCCN=C(N)N)n3cc(C[C@@H](C)CC)nn3)CC2)n1 | 25.8% (inactive) |
| Cc1cc(C)cc(NC(=O)CN(C)S(=O)(=O)c2cccc3nsnc23)c1 | -9.89% (inactive) |
| CC(C)CCNC(=O)NC(=O)COC(=O)CCN=C1NS(=O)(=O)c2ccccc21 | -10.2% (inactive) |
| COC(=O)CCC(=O)N1CN2CN(C(=O)CCC(=O)OC)CC([N+](=O)[O-])(C2)C1 | -5.21% (inactive) |
| c1ccc(Nc2nn[nH]n2)cc1 | -21.5% (inactive) |
| CC[C@H]1OC(=O)[C@H](C)[C@@H](O[C@H]2C[C@@](C)(OC)[C@@H](O)[C@H](C)O2)[C@H](C)[C@@H](O[C@@H]2O[C@H](C)C[C@H](N(C)C)[C@H]2O)[C@](C)(OC)C[C@@H](C)C(=O)[C@H](C)[C@@H](O)[C@]1(C)O | -8.63% (inactive) and -8.23% (inactive) |
| CCC(=O)O[C@@H]1CC(=O)O[C@H](C)CC=CC=C[C@@H](O)[C@H](C)C[C@H](CC=O)[C@H](O[C@H]2O[C@H](C)[C@@H](O[C@H]3C[C@@](C)(O)[C@@H](OC(=O)CC)[C@H](C)O3)[C@H](N(C)C)[C@H]2O)[C@H]1OC | -22.5% (inactive) |
| CC1CCCN(C(=O)c2ccc(S(=O)(=O)Nc3ccccc3Cl)cc2)C1 (centres undefined) | 3.82% (inactive) |
| Cc1ccc(CN2C(=O)CCC2C(=O)NCCN2CCN(c3cccc(Cl)c3)CC2)cc1 (centres undefined) | -4.51% (inactive) |
| CCOCCCNC(=O)c1ccc2c(c1)ncn2-c1ccc(C)cc1C | -8.15% (inactive) |
| NC(N)=N/N=C/c1ccc(OCc2ccc(Cl)cc2Cl)cc1 | -0.84% (inactive) |
| COc1cc(/C=N/N=C(N)N)ccc1OCc1ccc(Cl)cc1 | 2.42% (inactive) |
| NC(N)=N/N=C/c1ccc(OCc2ccccc2)cc1 | 17.1% (inactive) |
| NC(N)=N/N=C/c1ccc(OCc2ccccc2)c(OCc2ccccc2)c1 | 10.4% (inactive) |
| CCn1ncc(Cl)c1C(=O)NC(=S)Nc1c(C)cc(C)cc1[N+](=O)[O-] | 8.05% (inactive) |
| CC(=O)c1cccc(NC(=O)CCCNC(=O)c2ccc(Cl)cc2)c1 | 0.5% (inactive) |
| O=C(O)[C@@H]1CSC2c3ccccc3C(=O)N21 (some centres undefined) | -0.36% (inactive) |
| CSCC[C@H](NC(=O)Nc1ccc(Oc2ccccc2)cc1)C(=O)O | 0.47% (inactive) |
| COC(=O)CSc1nc(N)c(C#N)c(CC(C)C)c1C#N | -5.81% (inactive) |

| SMILES | inhibition |
| --- | --- |
| Cc1ccc(NS(=O)(=O)c2ccc3c(c2)NC(=O)CCS3)cc1F | 4.54% (inactive) |
| COc1ccc(NC(=O)C/C(C)=N/NC(=O)c2cccs2)c([N+](=O)[O-])c1 | 6.98% (inactive) |
| COc1ccccc1NC(c1cccnc1)c1ccc2cccnc2c1O (centres undefined) | 24.8% (inactive) |
| Oc1c(C(Nc2cccc(C(F)(F)F)c2)c2cccnc2)ccc2cccnc12 (centres undefined) | 69.6% (inactive) |
| Oc1ccccc1C(Nc1nccs1)c1ccc2cccnc2c1O (centres undefined) | 1.53% (inactive) |
| Cc1ccc2ccc(C(Nc3ccccn3)c3ccccc3)c(O)c2n1 (centres undefined) | 26.2% (inactive) |
| O=C(Cc1cccs1)NCc1ccncc1 | 20.6% (inactive) |
| CC1(C)CCC/C(=C\c2ccccc2)C1=O | -2.34% (inactive) |
| O=S(=O)(/N=C(/NNS(=O)(=O)c1ccccc1)c1ccccc1)c1ccccc1 | -3.53% (inactive) |
| CCN(CC)CCN(C)c1ccc(N2C(=O)C3CC=CCC3C2=O)cc1[N+](=O)[O-] (centres undefined) | -7.43% (inactive) |
| COc1ccc(Nc2nc(NCC3CCCO3)c3ccccc3n2)c(OC)c1 (centres undefined) | 0.13% (inactive) |
| Oc1ccccc1Nc1nc(NCC2CCCO2)c2ccccc2n1 (centres undefined) | 13.1% (inactive) |
| Oc1ccc(Nc2nc(NCC3CCCO3)c3ccccc3n2)cc1 (centres undefined) | -10.2% (inactive) |
| c1ccc(Nc2nc(NCC3CCCO3)c3ccccc3n2)cc1 (centres undefined) | -1.89% (inactive) |
| COCCOCC(O)CN1CCN(c2ccccc2)CC1 (centres undefined) | 4.06% (inactive) |
| COc1ccccc1-c1noc(-c2ccccc2C(=O)NCC2CCCO2)n1 (centres undefined) | -3.19% (inactive) |
| c1ccc(Nc2c3c(nc4ccccc24)CCC3)cc1 | 20.2% (inactive) |
| COc1ccc(Nc2c3ccccc3nc3ccccc23)cc1 | -2.51% (inactive) |
| O=C(O)c1cccc(Nc2c3ccccc3nc3ccccc23)c1 | 10.2% (inactive) |
| Cc1cc(Nc2cccc(O)c2)c2ccccc2n1 | 13.6% (inactive) |
| COc1ccc(Nc2c3c(nc4ccccc24)CCC3)cc1 | 12.7% (inactive) |
| CCOc1ccc(Nc2nc(N)c3ccccc3n2)cc1 | 29.9% (inactive) |
| Cc1ccc2nc3c(c(Nc4ccccc4)c2c1)CCC3 | 21.7% (inactive) |
| Fc1cccc(Nc2c3c(nc4ccccc24)CCC3)c1 | 6.97% (inactive) |
